From PubChem
An excerpt weighted towards active compounds, which were near 12% of everything screened.
G9a block = blocks human histone lysine methyltransferase G9a | Potency, µM (highest dose often 102 µM), without a hit: at the highest dose activity, negative = inhibition, hits mostly inhibitors | G9a H3K9 monomethylation, AlphaScreen, 2 h | actives 8.8% (n = 350,000) | AID 504332; further: potency means the concentration at half of the fitted maximal effect; on the % scale 0 is the no-effect control and ±100 the full control effect; nearly all actives have a fitted effect of over 75% in size
Target sequence (Q96KQ7 913-1193 limits assumed): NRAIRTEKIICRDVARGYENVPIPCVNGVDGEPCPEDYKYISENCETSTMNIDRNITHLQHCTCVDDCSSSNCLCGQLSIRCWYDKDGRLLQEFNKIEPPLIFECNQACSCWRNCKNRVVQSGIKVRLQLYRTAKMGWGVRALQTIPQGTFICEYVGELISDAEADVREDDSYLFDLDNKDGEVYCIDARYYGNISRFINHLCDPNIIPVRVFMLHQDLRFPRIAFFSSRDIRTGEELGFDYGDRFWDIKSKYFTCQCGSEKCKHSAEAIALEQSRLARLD
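G9a (20 nM) was preincubated 15 min with compound, then reacted 2 h at room temperature with 500 nM biotin-H3K9 peptide and 20 µM SAM. Monomethyl-H3K9 detected by AlphaScreen using anti-H3K9me1 antibody.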
PLK1 PBD block = PLK1 (human) polo-box domain binding inhibition | P53350 | Plk1 PBD binding of FITC phosphopeptide, fluorescence polarization | Potency, µM, without a hit: max response, negative = inhibition, hits mostly inhibitors | actives 2.8% (n = 360,000); further: potency means the concentration at half of the fitted maximal effect; series mostly up to about 57 µM; on the % scale 0 is the no-effect control and ±100 the full control effect; nearly all actives have a fitted effect of over 65% in size
PI5P4Ka inh = blocks human PI5P4K alpha kinase activity; PI5P4Kalpha enzyme, ADP-Glo luminescence, 60 min; stronger effect = lower value; max response, %; actives 1.2% (n = 330,000); AID 652105; active means max response of -50% or lower; inconclusive means between -30% and -50%; inactive means -30% or higher; further: value at the top dose of about 77 µM; on the % scale 0 is the no-effect control and ±100 the full control effect
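ADP-Glo luminescence end-point read after a 60 min room-temperature kinase reaction of PI5P4Kalpha plus substrate, initiated with ATP at 5 microM final. Buffer: 0.038 M HEPES pH 7.4, EGTA, 0.1% CHAPS, 5% DMSO.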
BAZ2B inh = blocks human BAZ2B. AlphaScreen BAZ2B-H3K14Ac peptide displacement. Potency, µM (top dose mostly 114 µM), for inactives: at the highest dose activity change, negative = inhibition, hits mostly inhibitors. actives 4.4% (n = 360,000). AID 504333; further: potency means the concentration at half of the fitted maximal effect; on the % scale 0 is the no-effect control and ±100 the full control effect; nearly all actives have a fitted effect of over 60% in size
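BAZ2B 50 nM plus b-H3(5-23)K14Ac 50 nM, PBS pH 7.4/0.01% Tween-20, 30 min RT; compound added (max 110 uM), 30 min RT; streptavidin donor/Ni-chelate acceptor beads 10 ug/mL final, 20 min dark; AlphaScreen read.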
JMJD2A Tudor inh = JMJD2A Tudor domain (human) inhibition. O75164. AlphaScreen JMJD2A-Tudor / H3K4me3 peptide binding. actives 4.4% (n = 390,000). Potency, µM (doses to about 114 µM), for the others: top-dose activity change, negative = inhibition, hits mostly inhibitors. AID 504339; further: potency means the concentration at half of the fitted maximal effect; on the % scale 0 is the no-effect control and ±100 the full control effect; nearly all actives have a fitted effect of over 50% in size
HP1b chromo inh = HP1-beta chromodomain-methylated histone interaction inhibition. AlphaScreen HP1-beta / biotin-H3K9me3 peptide binding. P83916. actives 0.56% (n = 390,000). AID 540317. Potency, µM (top dose mostly 114 µM), inactives show at the top dose activity change, negative = inhibition, hits mostly inhibitors; further: potency means the concentration at half of the fitted maximal effect; nearly all actives have a fitted effect of over 70% in size
Target sequence (P83916 whole entry, looked up): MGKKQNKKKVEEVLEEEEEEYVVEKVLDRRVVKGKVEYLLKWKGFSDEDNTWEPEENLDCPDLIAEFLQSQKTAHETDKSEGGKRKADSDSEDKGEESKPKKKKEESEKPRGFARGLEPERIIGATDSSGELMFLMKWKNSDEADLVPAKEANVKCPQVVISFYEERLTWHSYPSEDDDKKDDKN
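HP1-beta protein (50 nM final) preincubated 30 min at room temperature with biotinylated H3(1-18)K9me3 peptide (50 nM) in PBS pH 7.4, 0.01% Tween-20, then compound added for 30 min. AlphaScreen streptavidin donor/nickel chelate acceptor beads (10 ug/mL final), 30 min dark, luminescence read.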
An asterisk follows results filed as active; [ ] = remark or other dose. Unless noted, the call rests on the fitted dose curve; in most records, active means well fitted curve in the direction sought with a large enough effect; inconclusive means small, poorly fitted or top-dose-only effect, or another doubt; inactive means no such curve, though single readings can be large; an effect the other way counts as inactive or inconclusive.

Screening Cn1c(SCC(=O)NNC(=S)Nc2ccccc2)nnc1-c1ccccc1 returned G9a block inconclusive, PLK1 PBD block -4%, PI5P4Ka inh 1, BAZ2B inh 1%, JMJD2A Tudor inh -16% and HP1b chromo inh 37%.
For Cc1ccccc1N1CC(C(=O)Nc2nnc(SCCN3CCOCC3)s2)CC1=O (centres undefined) the results were G9a block 16µM*, PLK1 PBD block -22%, PI5P4Ka inh -13, BAZ2B inh -29%, JMJD2A Tudor inh -28% and HP1b chromo inh 36%.
Cc1nc(NC(=O)CSc2cc(C)c3ccccc3n2)c(Cl)cc1Cl was read as G9a block 45µM*, PLK1 PBD block inconclusive, PI5P4Ka inh -3, BAZ2B inh 0%, JMJD2A Tudor inh -27% and HP1b chromo inh 22%.
Screening COc1cccc(CNc2cccc3cccnc23)c1O returned G9a block inconclusive, PLK1 PBD block -10%, BAZ2B inh inconclusive, JMJD2A Tudor inh 45µM* and HP1b chromo inh -7%.
CC(CN1CCCCC1)OC(=O)COc1ccc(Cl)cc1 (centres undefined) was read as PLK1 PBD block 24µM*, PI5P4Ka inh -20, BAZ2B inh 10%, JMJD2A Tudor inh inconclusive and HP1b chromo inh 18%.
For CCOC(=O)c1c2c(n(-c3ccc(OC)cc3)c1C)C(=O)C(=O)c1ccccc1-2 the results were PLK1 PBD block inconclusive, PI5P4Ka inh -12, JMJD2A Tudor inh 18µM* and HP1b chromo inh inconclusive.
`CCOC(=O)C1CCCN(C(=O)c2cc(-c3ccncc3)nc3ccccc23)C1` (centres undefined) gave G9a block -2%, PLK1 PBD block -2%, PI5P4Ka inh -3, BAZ2B inh 8%, JMJD2A Tudor inh -5% and HP1b chromo inh 35%.
`CC(=O)c1cccc(NS(=O)(=O)c2ccc(N/C=C\C(=O)c3ccc(F)cc3)cc2)c1` gave G9a block inconclusive, PLK1 PBD block -5%, PI5P4Ka inh 1, BAZ2B inh -29%[57.1 µM], JMJD2A Tudor inh -25% and HP1b chromo inh -2%.
`C=CCc1ccc(OCCCCNC2CCCC2)c(OC)c1` gave G9a block 13µM*, PLK1 PBD block 2%, PI5P4Ka inh 2, BAZ2B inh 56µM*, JMJD2A Tudor inh inconclusive and HP1b chromo inh inconclusive.
CC(=O)OCC(NC(=O)C(C)NC(=O)OC(C)(C)C)C1OC(n2cc(F)c(=O)[nH]c2=O)C(OC(C)=O)C1OC(C)=O (centres undefined) was read as JMJD2A Tudor inh -15% and HP1b chromo inh 21%.
`O=C(c1ccncc1)N1CCC[C@@]2(CCN(c3cccc(-c4ccccc4)c3)C2)C1` gave G9a block -15%[12.7 µM].
O=C(c1cc(COc2cccc(C(F)(F)F)c2)on1)N1C[C@@H]2CCC[C@H]1C2 was read as G9a block 132%, PLK1 PBD block 1%, PI5P4Ka inh 20, BAZ2B inh 26%, JMJD2A Tudor inh 19% and HP1b chromo inh 72%.
`N/C(=N\OC(=O)CSc1ccccc1)c1ccc([N+](=O)[O-])cc1` gave G9a block -48%[59 µM], PLK1 PBD block 27µM*, PI5P4Ka inh 6, BAZ2B inh inconclusive, JMJD2A Tudor inh inconclusive and HP1b chromo inh inconclusive.
Screening O=C1c2ccccc2C(=O)N1c1ccccc1 returned PLK1 PBD block -2%, PI5P4Ka inh -1, JMJD2A Tudor inh -14% and HP1b chromo inh 23%.
`O=C1CCCN1CCCNc1ccc2nnc(CCC(=O)N3CCN(c4ccccc4)CC3)n2n1` gave G9a block -1%, PLK1 PBD block 1%, PI5P4Ka inh -1, BAZ2B inh -17%[57.1 µM], JMJD2A Tudor inh 5% and HP1b chromo inh 43%.
